Sampled rows, rich in hits. Any-hit rate of the full collection: about 1.1%.
SNCA expr inh – Primary qHTS assay for inhibitors of alpha-synuclein gene (SNCA) expression. Potency, µM (doses to about 57.2 µM), actives largely listed as inhibitors. 140,000 compounds, 0.17% hits. AID 1671194, 2021. HEK-293 SNCA-luciferase knock-in, luminescence, 24 h; further: nearly all actives have a fitted effect of over 45% in size
IP6K1 inhibitor – Primary qHTS assay for small molecule inhibitors of Inositol hexaphosphate kinase 1 (IP6K1) | 140,000 compounds, 0.81% hits | IP6K1 kinase, ADP-Glo luminescence, 2 h; active compounds read low | activity change, % (series mostly up to about 58 µM) | Inositol hexakisphosphate kinase 1 (Homo sapiens), Q92551; in the data active means activity change below about -25%
Target sequence (Q92551 whole entry, looked up): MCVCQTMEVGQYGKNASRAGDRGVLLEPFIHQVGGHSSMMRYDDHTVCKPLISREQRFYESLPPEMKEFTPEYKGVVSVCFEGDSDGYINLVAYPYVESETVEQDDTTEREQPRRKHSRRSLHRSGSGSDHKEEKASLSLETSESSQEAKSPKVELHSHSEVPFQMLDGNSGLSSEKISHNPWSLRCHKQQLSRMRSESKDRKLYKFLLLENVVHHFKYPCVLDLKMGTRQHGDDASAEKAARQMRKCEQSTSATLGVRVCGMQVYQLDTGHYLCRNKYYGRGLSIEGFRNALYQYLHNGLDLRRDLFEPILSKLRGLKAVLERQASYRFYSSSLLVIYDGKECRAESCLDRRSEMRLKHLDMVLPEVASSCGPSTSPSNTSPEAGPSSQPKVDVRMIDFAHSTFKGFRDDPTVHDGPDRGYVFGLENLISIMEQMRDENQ
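ADP-Glo luminescence measures ADP made by human IP6K1 during a 2 h RT reaction with ATP/IP6 (mix at 1.3 mM/130 uM); top library doses 57.5 and 19.1 uM final.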
GPT2 inhibitor – Primary qHTS assay for inhibitors of Glutamate pyruvate transaminase 2 (GPT2); Alanine aminotransferase 2 (Homo sapiens), Q8TD30; Recombinant GPT2, coupled pyruvate oxidase/HRP Amplex Red fluorescence; Potency, µM (titrated, usually from 57.7 µM), hits mostly inhibitors; 100,000 compounds, 0.25% hits; AID 1671188, 2021; further: nearly all actives have a fitted effect of over 60% in size
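Inhibition is scored from Amplex Red fluorescence generated when pyruvate oxidase and HRP act on pyruvate released by GPT2. Reactions contain 10ng/uL enzyme, 250uM a-KG and 2mM L-alanine and run 30 min at room temperature.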
HEK293 viab – GF-AFC viability counterscreen for inhibitors of alpha-synuclein gene (SNCA) expression; HEK-293-SNCA-luc viability, GF-AFC fluorescence, 24 h; Potency, µM (series often up to 57.1 µM), most hits filed as cytotoxic; AID 1671193, 2021; 150,000 compounds, 0.12% hits; further: nearly all actives have a fitted effect of over 30% in size
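Cytotoxicity counterscreen: after 24 h compound treatment of genome-edited SNCA-luciferase HEK-293 cells, live-cell protease substrate GF-AFC read by fluorescence after 30 min; activity scaled between DMSO (0%) and medium-only (-100%), curves Hill-fitted.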
GPT2 conf – Confirmatory qHTS assay for inhibitors of Glutamate pyruvate transaminase 2 (GPT2); Potency, µM, actives largely listed as inhibitors; AID 1671187, 2021; 95 compounds, 90% hits; GPT2 enzyme, coupled Amplex Red pyruvate fluorescence; shares compounds with GPT2 inhibitor
Large screens that a line does not name were inactive (follow-up assays come after a bar, where shown). Unless noted, the call rests on the fitted dose curve; in most records, active means well fitted curve in the direction sought with a large enough effect; inconclusive means small, poorly fitted or top-dose-only effect, or another doubt; inactive means no such curve, though single readings can be large; an effect the other way counts as inactive or inconclusive.

Cn1ncc2c(C(=O)NCC3CC3)cc(-c3ccc(C(F)(F)F)cc3)nc21	none (no result: SNCA expr inh, GPT2 inhibitor, HEK293 viab)
Cc1cccc(-c2nc3ccc(C(=O)NC(C)C)cc3o2)n1	SNCA expr inh inconclusive
C=CC(=O)Nc1cccc(Nc2nc(Nc3ccc(NC4CN(CCF)C4)cc3OC)ncc2C(F)(F)F)c1	GPT2 inhibitor 8.91µM, HEK293 viab 4.74µM (no result: SNCA expr inh) | GPT2 conf 3.06
Cc1ccc(-c2ccccc2CN2CCN(C(=O)c3ccccc3Cl)CC2)cc1Cl	none
CN(C)c1cccc(C(=O)N2CCNc3cnc(Nc4ccc(N5CCOCC5)cc4)nc3C2)c1	GPT2 inhibitor 2µM | GPT2 conf 1.93
Cc1ccc(CNC(=O)c2ccc3c(c2)CN(Cc2ccc(N(C)C)cc2)CCO3)cc1	SNCA expr inh inconclusive
CC(C)(C)c1ccc(Cn2c(Cc3ccccc3)nc3ccccc32)cc1	SNCA expr inh inconclusive (no result: GPT2 inhibitor)
COc1cc(-c2nc3c([nH]2)CCCNC3=O)ccc1O	GPT2 inhibitor inconclusive | GPT2 conf 6.11
CC(C)[C@]1(O)CN(C(=O)Cn2[nH]c3ccccc3c2=O)C[C@H]1C	GPT2 inhibitor inconclusive | GPT2 conf 4.32
COc1ccc(CNC(=O)N2CCOc3ccc(N(C)C)cc3C2)cc1	GPT2 inhibitor 1.78µM | GPT2 conf 0.863
O=C(CCC[C@H]1NC[C@@H]2C[C@H]1CN(Cc1ccccc1)C2)Nc1ccc(N2CCOCC2)cc1	GPT2 inhibitor 7.08µM | GPT2 conf 4.85

From PubChem BioAssay
